According to PubChem BioAssay (NCI):
The panel holds about 83,000 compounds, 20% with a hit somewhere; the sample as a whole holds those more often.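 Method: cells in 96-well plates; compound added at one concentration; 48 h incubation; percent growth measured; values under 10 scored active.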 A number with no mark means an inactive call. Activity calls are given as the source filed them.

Columns and labels:
Assay in all cases: NCI-60 one-dose screen, 48 h (100 = growth as untreated, 0 = no growth, -100 = all killed)
Settings in all cases: 10 µM unless noted
DU-145 prostate = test system: DU-145 prostate
K-562 leukemia = test system: K-562 leukemia
MALME-3M melanoma = test system: MALME-3M melanoma
MDA-MB-231 breast = test system: MDA-MB-231 breast
RXF 393 renal = test system: RXF 393 renal
SF-268 CNS = test system: SF-268 CNS
SF-295 CNS = test system: SF-295 CNS
SF-539 CNS = test system: SF-539 CNS
UACC-257 melanoma = test system: UACC-257 melanoma
M14 melanoma = test system: M14 melanoma
HCT-15 colon = test system: HCT-15 colon
SNB-75 CNS = test system: SNB-75 CNS
SNB-19 CNS = test system: SNB-19 CNS
U251 CNS = test system: U251 CNS
SK-MEL-5 melanoma = test system: SK-MEL-5 melanoma
UACC-62 melanoma = test system: UACC-62 melanoma
LOX IMVI melanoma = test system: LOX IMVI melanoma
SK-MEL-28 melanoma = test system: SK-MEL-28 melanoma
PC-3 prostate = test system: PC-3 prostate

`CCN(CC)c1ccc(/C=N/NC(=O)c2ccc(S(N)(=O)=O)cc2)c(O)c1` was tested, and the growth (DU-145 prostate) was 31.1%, the growth (K-562 leukemia) was 12.4% and the growth (MALME-3M melanoma) was -1.7% (active). The growth (MDA-MB-231 breast) was 34%, the growth (RXF 393 renal) was -4.11% (active) and the growth (SF-268 CNS) was 20.5%. For the same compound, the growth (SF-295 CNS) was 12.6%, the growth (SF-539 CNS) was 5% (active) and the growth (UACC-257 melanoma) was -10.2% (active). The growth (M14 melanoma) was 1.08% (active), the growth (HCT-15 colon) was 20.9% and the growth (SNB-75 CNS) was 47.8%. For the same compound, the growth (SNB-19 CNS) was 29.9%, the growth (U251 CNS) was 20.8% and the growth (SK-MEL-5 melanoma) was -7.45% (active). For the same compound, the growth (UACC-62 melanoma) was -3.75% (active), the growth (LOX IMVI melanoma) was 0.484% (active) and the growth (SK-MEL-28 melanoma) was 20.6%.
With `CN1CCN(c2ccc(Nc3nc(NCCCNS(=O)(=O)c4cccc(F)c4)c4sccc4n3)cc2)CC1` the growth (DU-145 prostate) was 43.4%, the growth (K-562 leukemia) was 12.5% and the growth (MALME-3M melanoma) was -83.6% (active). For the same compound, the growth (MDA-MB-231 breast) was 36.1%, the growth (RXF 393 renal) was -71.4% (active) and the growth (SF-268 CNS) was 44.2%. The growth (SF-295 CNS) was 6.24% (active), the growth (SF-539 CNS) was -80.4% (active) and the growth (UACC-257 melanoma) was -64% (active). For the same compound, the growth (M14 melanoma) was -62.2% (active), the growth (HCT-15 colon) was 17.3% and the growth (SNB-75 CNS) was 82.1%. The growth (SNB-19 CNS) was 48.7%, the growth (U251 CNS) was 6.85% (active) and the growth (PC-3 prostate) was 63.1%. The growth (SK-MEL-5 melanoma) was -77.6% (active), the growth (UACC-62 melanoma) was 0.267% (active) and the growth (LOX IMVI melanoma) was -58.1% (active). For the same compound, the growth (SK-MEL-28 melanoma) was -77.4% (active).
`O=C1[C@@H]2Cc3c([nH]c4ccccc34)[C@@H](c3ccc(Cl)cc3)N2C(=O)CN1C1CCN(Cc2c(F)cccc2F)CC1` was tested, and the growth (DU-145 prostate) was 49.2%, the growth (K-562 leukemia) was 16.8% and the growth (MALME-3M melanoma) was 88.8%. For the same compound, the growth (MDA-MB-231 breast) was 66.4%, the growth (RXF 393 renal) was 44.4% and the growth (SF-268 CNS) was 39.2%. It also gave a growth (SF-295 CNS) of 41.4%, a growth (SF-539 CNS) of 60.9% and a growth (UACC-257 melanoma) of 51.1%. For the same compound, the growth (M14 melanoma) was 14.4%, the growth (HCT-15 colon) was 24.3% and the growth (SNB-75 CNS) was 25.9%. The growth (SNB-19 CNS) was 47.8%, the growth (U251 CNS) was 38% and the growth (PC-3 prostate) was 13.8%. The growth (SK-MEL-5 melanoma) was 48.8%, the growth (UACC-62 melanoma) was 40.7% and the growth (LOX IMVI melanoma) was 21.3%. For the same compound, the growth (SK-MEL-28 melanoma) was 64.8%.
With `CCOC(=O)c1c(NC(=O)c2cccc(C(F)(F)F)c2)sc2c3c(ccc12)OCN(C)C3` the growth (DU-145 prostate) was -16.8% (active), the growth (K-562 leukemia) was -64.1% (active) and the growth (MALME-3M melanoma) was -53.9% (active). The growth (MDA-MB-231 breast) was -95.9% (active), the growth (RXF 393 renal) was -91.4% (active) and the growth (SF-268 CNS) was -57.3% (active). For the same compound, the growth (SF-295 CNS) was 44.6%, the growth (SF-539 CNS) was -0.959% (active) and the growth (UACC-257 melanoma) was 30.8%. The growth (M14 melanoma) was -17% (active), the growth (HCT-15 colon) was -70.9% (active) and the growth (SNB-75 CNS) was 83.6%. For the same compound, the growth (SNB-19 CNS) was 49.6%, the growth (U251 CNS) was -79.4% (active) and the growth (PC-3 prostate) was -42.5% (active). The growth (SK-MEL-5 melanoma) was 68.6%, the growth (UACC-62 melanoma) was 25.6% and the growth (LOX IMVI melanoma) was -94.7% (active). For the same compound, the growth (SK-MEL-28 melanoma) was 9.77% (active).
For `CC[C@]12C=CCN3CC[C@@]4(c5ccc(OC)cc5N(C)[C@H]4[C@@](O)(C(=O)OC)[C@@H]1OC(=O)CCN1CCc4ccccc4C1)[C@@H]32`, the growth (DU-145 prostate) was 106%, the growth (K-562 leukemia) was 75.4% and the growth (MALME-3M melanoma) was 89.2%. The growth (MDA-MB-231 breast) was 84.9%, the growth (RXF 393 renal) was -95.9% (active) and the growth (SF-268 CNS) was 85.2%. It also gave a growth (SF-295 CNS) of 104%, a growth (SF-539 CNS) of 95.9% and a growth (UACC-257 melanoma) of 100%. It also gave a growth (M14 melanoma) of 98.2%, a growth (HCT-15 colon) of 84.8% and a growth (SNB-75 CNS) of 66.9%. The growth (SNB-19 CNS) was 91.9%, the growth (U251 CNS) was 87.5% and the growth (PC-3 prostate) was 70.1%. For the same compound, the growth (SK-MEL-5 melanoma) was 98.2%, the growth (UACC-62 melanoma) was 99% and the growth (LOX IMVI melanoma) was 88.5%. For the same compound, the growth (SK-MEL-28 melanoma) was 95%.
With `COc1ccccc1/C=C/C(=O)c1nnn(-c2ccc(F)cc2)c1C` the growth (DU-145 prostate) was 3.67% (active), the growth (K-562 leukemia) was 8.81% (active) and the growth (MALME-3M melanoma) was 70.6%. It also gave a growth (MDA-MB-231 breast) of 65.6%, a growth (RXF 393 renal) of 40.7% and a growth (SF-268 CNS) of 66.2%. The growth (SF-295 CNS) was 64.3%, the growth (SF-539 CNS) was 20.7% and the growth (UACC-257 melanoma) was 71.3%. It also gave a growth (M14 melanoma) of 62.3%, a growth (HCT-15 colon) of 22.9% and a growth (SNB-75 CNS) of 40.6%. It also gave a growth (SNB-19 CNS) of 63.2%, a growth (U251 CNS) of 36.3% and a growth (PC-3 prostate) of 68.9%. For the same compound, the growth (SK-MEL-5 melanoma) was 79.3%, the growth (UACC-62 melanoma) was 59.4% and the growth (LOX IMVI melanoma) was 2.13% (active). The growth (SK-MEL-28 melanoma) was 75.2%.
With `CCOP(=O)(OCC)OC[C@]12CCC(C)(C)C[C@H]1C1=CC[C@@H]3[C@@]4(C)CC[C@H](OP(=O)(OCC)OCC)C(C)(C)[C@@H]4CC[C@@]3(C)[C@]1(C)CC2` the growth (DU-145 prostate) was 83.1%, the growth (K-562 leukemia) was 28.9% and the growth (MALME-3M melanoma) was 62.6%. The growth (MDA-MB-231 breast) was 50.2%, the growth (RXF 393 renal) was 74.9% and the growth (SF-268 CNS) was 73.1%. For the same compound, the growth (SF-295 CNS) was 51.8%, the growth (SF-539 CNS) was 66.9% and the growth (UACC-257 melanoma) was 55%. The growth (M14 melanoma) was 51.9%, the growth (HCT-15 colon) was 34.6% and the growth (SNB-75 CNS) was 58.9%. It also gave a growth (SNB-19 CNS) of 71.2%, a growth (U251 CNS) of 49.1% and a growth (PC-3 prostate) of 19.3%. The growth (SK-MEL-5 melanoma) was 31.3%, the growth (UACC-62 melanoma) was 53.9% and the growth (LOX IMVI melanoma) was 37.2%. The growth (SK-MEL-28 melanoma) was 78.9%.
`CC[C@H](CC[C@@H](C)[C@H]1CC[C@H]2[C@@H]3CC(=O)C4=CC(=O)/C(=C/c5ccc([N+](=O)[O-])cc5)C[C@]4(C)[C@H]3CC[C@]12C)C(C)C` gave a growth (DU-145 prostate) of 104%, a growth (K-562 leukemia) of 81.4% and a growth (MALME-3M melanoma) of 101%. It also gave a growth (MDA-MB-231 breast) of 98.2%, a growth (RXF 393 renal) of 120% and a growth (SF-268 CNS) of 108%. It also gave a growth (SF-295 CNS) of 97.1%, a growth (SF-539 CNS) of 97.3% and a growth (UACC-257 melanoma) of 110%. It also gave a growth (M14 melanoma) of 89.7%, a growth (HCT-15 colon) of 96.9% and a growth (SNB-19 CNS) of 102%. The growth (U251 CNS) was 100%, the growth (PC-3 prostate) was 94.8% and the growth (SK-MEL-5 melanoma) was 96.7%. The growth (UACC-62 melanoma) was 90.2%, the growth (LOX IMVI melanoma) was 107% and the growth (SK-MEL-28 melanoma) was 104%.
